We go through 108 sequences from PubChem BioAssay AID1347426 (Functional Genomics Laboratory (NCATS/FGL), 2020).

About 1,400 (4.5%) of roughly 31,000 sequences were called active.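 Rule for the calls: active = median seed-adjusted z-score above 1 or below -1; inactive = the rest.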 Only a selection was taken, and actives are over-represented in it overall.

The nature of this test: Novel Modifiers of Survival Motor Neuron (SMN) Protein: Gene Identification via Genome-wide siRNA Screen.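 Note: luminescence tracks full-length SMN protein made from the SMN2 reporter.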 The following applies: HEK293T SMN2-luciferase reporter, siRNA knockdown, 72 h; actives lie on both sides. From the text: Spinal muscular atrophy (SMA) is the most common neuromuscular autosomal recessive disorder and one of the leading genetic causes of infant death. SMA results from mutations inducing loss of function or deletion in the survival of motor neuron-1 gene (SMN1), leading to deficiency of the survival motor neuron (SMN) protein. Although a second nearly identical gene, SMN2, is retained in humans, its expression primarily produces an aberrantly spliced isoform that is largely unstable and quickly degraded. We performed a genome-wide RNAi screen using a cell-based reporter assay to identify genes and pathways that modulate SMN protein stability. The screen identified over 200 genes that led to the greatest increase or decrease in luciferase expression.
Using HEK293T cells stably expressing a luciferase reporter that combines the promoter and splicing based cassettes in tandem with the major portion of the native SMN2 cDNA with luciferase, we performed a genome-wide RNAi screen to identify modulators of SMN protein levels. Luciferase is expressed when full-length SMN protein is generated with luminescence signal proportional to SMN protein levels. Our luciferase-based reporter assay was used to screen Ambion Silencer Select Human Druggable Genome siRNA library (10418 genes, 3 unique siRNAs per gene) using lipid-based reverse transfection.
Briefly, 1 pmol of each siRNA was spotted to a well of a 384-well plate (Corning, Corning, NY) and 20 microL of serum-free DMEM containing […] of Lipofectamine RNAiMax (Life Technologies, Carlsbad, CA) was then added to each well. Transfected cells were maintained at 37 degrees C in 5% CO2 for 72 hours, 20 microL of ONE-Glo Reagent (Promega) was added to wells for luciferase quantification. Raw luminescence reads were normalized to Ambion(R) Silencer(R) Negative Control #2 siRNA, then log10 transformed. A robust statistical measure of median absolute deviation (MAD) to standardize siRNA activities from each screen. Common Seed Analysis was used to help prioritize clean hits as opposed to those appearing to arise from seed based off-target effects. Candidate modulators were defined as the genes having a MAD score greater than 1.0 or less than -1.0.
Background: A reporter such as luciferase makes a cellular process visible.
GCUGCUCACUGUUUCAUGATT against PRSS36: the median seed-adjusted z-score was 0.589 (inactive).
As to GAAAAUGACGGUUAUAAGATT against PMM2, the median seed-adjusted z-score is 0.448 (inactive).
Then CCAUCAAACUUGCAUCCCUTT against ISX, with 1.99 (active); and CAGCCUUCAUGAGAUGUUATT against AMPD3, with -0.0865 (inactive); and GAUCCACCUGAGACAGAAATT against EGR2, with -0.37 (inactive).
On to GGAAUACAUCAGAAUGGUATT against ITCH, for which the median seed-adjusted z-score was 0.199 (inactive).
To GAGCUGACUUCGGAACUAATT against LCN2 belongs 0.123 (inactive); to GCACCUCUACAGGAACUUUTT against TSC2, 1.11 (active); to GUACCUUGAGAAGAAAUUUTT against ACCN1, -0.325 (inactive).
Then CCCUGCUCCUCACUCAUUUTT against KRTAP5-5, with -1.07 (active); and AGAUAACAGCAUGGAUUUATT against MMD, with 0.193 (inactive); and GGUGAUGAGUGUUCCUACATT against KCNA4, with -0.634 (inactive).
As for CGUCUAAUGCUGCUCCACATT against AGPAT1, the median seed-adjusted z-score was -1.38 (active).
Then GGCCUAGUGUAAUCUCCCATT against ZNF774, with -0.0834 (inactive).
For the sequence AGAUCGCUGUCAAAACCCUTT against GFOD1, the median seed-adjusted z-score was 0.923 (inactive).
As to AUGUCACGCUGGUGCCCUATT against IFI30, the median seed-adjusted z-score was 0.401 (inactive).
With CUCUACCAACAAUCACAAATT against NPTN, the median seed-adjusted z-score was 0.133 (inactive).
For GGAGAUAAGAGAUCAUAUUTT against OXNAD1, the median seed-adjusted z-score was 0.36 (inactive).
For the sequence GGUACAUCGCGAUAUCAAATT against YSK4, the median seed-adjusted z-score is -0.181 (inactive).
To CAACGGGACUAUUAUGAUATT against HNRNPC belongs -2.15 (active); to CUUUGUCUAUGUCACCAUUTT against IMP5, 0.559 (inactive); to GCCUACUUCAUUCAUCAUATT against KSR1, 0.0873 (inactive).
Take CAACAACAAUCAUAGCUGATT against SSBP1: the median seed-adjusted z-score is -0.456 (inactive).
Then GGAACAACGGUGGAGAUUUTT against ITGB5, with -0.00882 (inactive).
For GCAUUGUGAUCGAGGACAATT against HCN2, the median seed-adjusted z-score was 0 (inactive).
Consider GGUGAUGACUGCUUGAUGATT against PSKH1, for which the median seed-adjusted z-score is -2.03 (active).
For GCCGAAUUGUUUCUAGUUATT against PIN1, the median seed-adjusted z-score is 0.156 (inactive).
For the sequence CAAUGUCCGUGAUCAUGAUTT against SARDH, the median seed-adjusted z-score is -0.195 (inactive).
As for GCAAUCGGGUGGUAUCAUATT against COPS5, the median seed-adjusted z-score is -0.124 (inactive).
Then GAACCAACUCGGAUAUUGUTT against MEF2A, with -0.0658 (inactive); and GCAUCCUCAUCAACCGCAATT against SAPS1, with 1.16 (active); and CCGAGUAGCUGAAAUUGUUTT against BCL2L14, with -0.859 (inactive).
To GAACUUAUAAGUGCAGCAATT against ZNF547 belongs 0.099 (inactive); to GCACAGAUAUCCUCGUGUATT against ARL11, 1 (active).
Consider GGGCUGGAUUGGUACAGGATT against HS3ST2, for which the median seed-adjusted z-score was 0.133 (inactive).
As for GGACCUACACUUUUCUCUUTT against FAM53B, the median seed-adjusted z-score is -0.00535 (inactive).
On to GCGAUGAUGUGGAACCUUATT against TBC1D9, for which the median seed-adjusted z-score is -0.0473 (inactive).
GGAUGUAAGCCUGACCAUATT against ZNF784: the median seed-adjusted z-score was 0.291 (inactive).
Then GAACUUAGCUAAAUUGACUTT against BCHE, with 0.117 (inactive); and GCAAACAAGUGAUAGUGAUTT against RBM11, with -0.0341 (inactive).
Consider CACUGAGAAUGCAUCCAAATT against CYP4B1, for which the median seed-adjusted z-score is -0.663 (inactive).
Then GUUACUCACAUUUUCUUUATT against AKR7A3, with 0.455 (inactive).
To GCUACUUACAGGUACCGUATT against PDCD11 belongs -0.335 (inactive); to CGAUGGACAGUGUCUCUUATT against ALG6, 0.106 (inactive); to GGAUAUUGGAUUGCCUAGATT against TCFL5, 1.52 (active).
Regarding GCAAAUGAGUGUGACCUAATT against RAB38, the median seed-adjusted z-score was -0.165 (inactive).
To CGUGGACUCCCACUUCCAATT against OGG1 belongs -0.128 (inactive).
To CAACCUUGCGGCAUGCAAATT against PRSSL1 belongs -0.221 (inactive).
As for GCUUCUAUAUUCAUGCUAATT against DDX6, the median seed-adjusted z-score is 1.12 (active).
As to GACCCAAAGCGGCAGCAAATT against KLRC2, the median seed-adjusted z-score was -0.472 (inactive).
For the sequence AACCCAUCGUUCCAUAUUATT against PPOX, the median seed-adjusted z-score is 0.519 (inactive).
For GAGUAUCUCUGAAACCUCUTT against IL1A, the median seed-adjusted z-score was 1.12 (active).
To CCAUGUUACCAUACAAUAATT against MXD1 belongs -0.763 (inactive).
For the sequence CGGUUGAACUUCGAAAUAUTT against NF1, the median seed-adjusted z-score is -0.36 (inactive).
To GGCUUAAUGUGGUGAUGUUTT against COL7A1 belongs 1.08 (active).
Then UGACCUUUCCUAUCUAUAATT against MCART6, with 0.714 (inactive); and GAGCCGCUGGUGUAUCUUUTT against TLR4, with 0.113 (inactive); and GGAGGUCUCCUACAUCAAATT against ZAN, with 0.736 (inactive).
Then GCAGCUUAGGAACAGCAGATT against THOC4, with -1.54 (active); and GGAGACCUGCGAUUACUUUTT against BARX2, with -0.206 (inactive).
For GUCAUUUCUUUACCCAAGATT against NUDT5, the median seed-adjusted z-score is 0.228 (inactive).
Then AACUGGGAAUUGAGAGGUATT against SOX12, with 0.478 (inactive); and GCAACCACCUAUAUCCUCATT against P2RY10, with -0.432 (inactive); and GAGUGGACUGUGGAAGAUATT against RCOR1, with -1.13 (active).
To CCACCGACGACAAUCUGUATT against ATP4A belongs 0 (inactive); to ACAACUUCAUAUCCAGCUUTT against ISLR2, 0.263 (inactive).
Then GCAAGAAUCCCUAAAGCAUTT against BAG2, with -0.87 (inactive); and GCUCCAGUCUCACUAAACATT against ZNF552, with 0.437 (inactive); and GGAGCUACUUAAUCGGGAUTT against ANGEL1, with -0.332 (inactive).
CAUCUGAUCCGGGAAAUCATT against GALNT14: the median seed-adjusted z-score is 0 (inactive).
To CGUUCGGAAUAACUGAAAUTT against GNG7 belongs -0.205 (inactive).
Then GGAUGAUGAGUACUCUGAATT against COL7A1, with 1.08 (active).
To AGCCUAUGGUCGGAACGAATT against APOBEC3F belongs -0.315 (inactive); to CAUCAAACCUGGGAACAAATT against ZNF225, 0.0761 (inactive).
For the sequence CCAGCUCCACGAAAAAGAATT against ZNF395, the median seed-adjusted z-score is -0.0986 (inactive).
To GAACCUGGAUCACAUAAUATT against DFFB belongs 0.242 (inactive); to GCAUUACAGUACUUACGUATT against BTAF1, -1.19 (active); to GGCCGUCAGUAAUACAUCUTT against ZBTB33, 0.164 (inactive).
To AGUGAACUCCGGUCCUGCATT against RAB11FIP3 belongs 0.0361 (inactive); to GCAUCUUUCUGAGUUCACUTT against SLC22A11, 0 (inactive); to GAAAGUCCAGAUGAGGAUATT against KLF9, 0.767 (inactive).
For GGAUCUGACAGACAAUGAUTT against ABCC3, the median seed-adjusted z-score was -0.549 (inactive).
Then CAACUCCGUGGUUACCAAATT against PQBP1, with -1.12 (active); and CAAUGUCCAGGGUAUCAUUTT against HAO2, with 0.039 (inactive); and CAGCCUACUUCAUAGCCUATT against GPR50, with -0.0348 (inactive).
Then GGUCUUUACUGGAUUCAGATT against SERINC3, with 0.29 (inactive).
As to UCAUGAGCCUGAUAAGUGATT against PPP2R5D, the median seed-adjusted z-score is 0.848 (inactive).
Consider GAAUUGGGCUUGUUGAUAUTT against KCNB2, for which the median seed-adjusted z-score is 1.22 (active).
As for AAAUCAAGAUUCUUACUGATT against TPM3, the median seed-adjusted z-score was 0.111 (inactive).
Then GCAACGAUGUUGCCUGGAATT against GPX1, with -0.0529 (inactive); and GGAGAAGAUACAAAGCGCATT against MED21, with -1.3 (active); and CGGUAUCUAUGACACUGCATT against SLC25A5, with -0.0501 (inactive).
Then CCUACACGGUCCUUCGUAATT against HEPHL1, with 0.0681 (inactive); and GCCUUAUGUAUGCACAGAATT against HKR1, with -0.358 (inactive); and CCUCUUCCACCGCUACUUCTT against TREX2, with -0.918 (inactive).
Then AGCUCCAUCUCGACCACAATT against FMOD, with -1.32 (active); and UGAUAUUGCUUAGUCCAUUTT against PRLHR, with 0 (inactive); and GACUGUCGCUGGUUGGAGATT against ACPT, with -0.114 (inactive).
Turning to GGCAUUCGCUUGAACAGCATT against DRG1, the median seed-adjusted z-score was 0.336 (inactive).
Regarding GCCGAGCUCUUUAUCCUCUTT against TRHDE, the median seed-adjusted z-score was 0.429 (inactive).
Then GGAGGAUGACAAGAUCUAUTT against RNF113A, with -0.128 (inactive); and GCACAGGCAUCAUCGGGAATT against SGSH, with 0.383 (inactive); and CAGAUGUCAUGAAUCAAGATT against RPUSD2, with -0.215 (inactive).
To GAAUGUUCAAGAUCGAUUUTT against RANBP2 belongs 1.53 (active); to UCACUAUCAGUACCCAUUATT against CHRNB1, 0.16 (inactive); to CAGGAGCAGUUAGACUUAATT against DNALI1, 0.699 (inactive).
Then GGUCGAAAAGCAAACUCAATT against PTPRN2, with -0.104 (inactive); and GGUUUUAGACCACACUAAATT against MSH3, with 0.428 (inactive).
